# The campaign covered roughly 310,000 compounds. About 14,000 (4.5%) showed an effect of 50% or more. Effects have a minus sign here. The full list was thinned out, with strong results kept by preference.
# Target: human ether-à-go-go-related gene (hERG) potassium channel (human, UniProt Q12809)
# Experiment: primary screen, population patch clamp on CHO cells stably expressing hERG; higher = less effect of the substance
# 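Also: peak tail current of the secondary pulse compared with the same well before compound.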
# Sequence of human ether-à-go-go-related gene (hERG) potassium channel (Q12809 whole entry, looked up): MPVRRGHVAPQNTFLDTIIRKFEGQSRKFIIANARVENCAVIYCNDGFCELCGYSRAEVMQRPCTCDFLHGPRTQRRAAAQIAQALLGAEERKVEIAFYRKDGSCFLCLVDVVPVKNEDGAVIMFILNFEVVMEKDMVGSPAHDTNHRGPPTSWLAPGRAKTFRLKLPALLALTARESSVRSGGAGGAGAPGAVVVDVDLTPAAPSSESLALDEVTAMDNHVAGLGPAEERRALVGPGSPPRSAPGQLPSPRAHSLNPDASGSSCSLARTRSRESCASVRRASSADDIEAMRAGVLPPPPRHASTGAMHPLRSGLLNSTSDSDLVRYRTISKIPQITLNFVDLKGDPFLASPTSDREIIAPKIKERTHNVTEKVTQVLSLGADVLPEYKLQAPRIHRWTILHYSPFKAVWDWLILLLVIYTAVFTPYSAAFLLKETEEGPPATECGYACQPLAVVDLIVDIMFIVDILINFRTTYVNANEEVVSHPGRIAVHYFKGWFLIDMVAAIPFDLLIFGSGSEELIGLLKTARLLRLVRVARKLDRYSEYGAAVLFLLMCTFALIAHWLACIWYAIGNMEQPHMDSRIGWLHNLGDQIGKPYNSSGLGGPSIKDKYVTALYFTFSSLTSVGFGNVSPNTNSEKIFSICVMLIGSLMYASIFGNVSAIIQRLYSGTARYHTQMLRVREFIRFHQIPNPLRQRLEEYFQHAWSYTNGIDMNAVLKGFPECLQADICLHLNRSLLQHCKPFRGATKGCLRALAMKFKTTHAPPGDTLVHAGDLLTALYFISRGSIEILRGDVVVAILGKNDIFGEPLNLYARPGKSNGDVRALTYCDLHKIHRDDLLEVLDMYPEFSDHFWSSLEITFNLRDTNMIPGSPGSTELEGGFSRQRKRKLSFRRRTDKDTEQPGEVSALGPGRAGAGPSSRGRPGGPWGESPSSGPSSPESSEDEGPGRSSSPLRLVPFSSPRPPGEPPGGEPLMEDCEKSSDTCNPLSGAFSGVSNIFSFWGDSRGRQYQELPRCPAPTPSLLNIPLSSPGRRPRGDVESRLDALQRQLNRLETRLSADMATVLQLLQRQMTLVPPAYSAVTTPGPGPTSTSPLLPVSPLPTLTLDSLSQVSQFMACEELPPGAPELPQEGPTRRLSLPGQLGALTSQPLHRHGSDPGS
row,Compound,"hERG current change (%, negative = inhibition) at 10uM [%]"
1,O=C(Cn1ncc2c1-c1ccccc1OC2)N1CCN(Cc2ccc3c(c2)OCO3)CC1,-61.3
2,CCc1ccc2[nH]c(=O)c(CN(CCCN3CCOCC3)C(=O)Nc3ccc(F)cc3)cc2c1,-68.1
3,C[C@H](NC(=O)N1C[C@H]2C[C@@H](C1)c1cccc(=O)n1C2)C(=O)Nc1cccc(F)c1,2.4
4,Cc1ccc(C)c(NC(=S)NNC(=O)c2csc(C)c2C)c1,1.72
5,Cc1ccc(C)c(NC(=O)COc2cccc3c2CCN(Cc2ccccc2)C3=O)c1,-10.1
6,CCOC(=O)C1(CC2CCCCO2)CCN(Cc2ccc(OC)cc2F)CC1 (centres unmarked),-54.8
7,CN1C(=O)CC(N2CCN(c3ccccn3)CC2)C1=O (centres unmarked),1.46
8,Nc1cc(=O)[nH]c(SCc2nnnn2-c2ccc(Cl)cc2)n1,4.04
9,CCc1ccc(NC2CC(=O)N(CCc3ccc(OC)c(OC)c3)C2=O)cc1 (centres unmarked),-13.4
10,O=C(NCCNc1ccc([N+](=O)[O-])cc1)c1cc(F)c(F)cc1Cl,-45.1
11,CSc1ncc(CN2CCN(C3CCCCC3)C(CCO)C2)cn1 (centres unmarked),-16.9
12,CCCCC(=Nc1ccccc1OC)C1=C(O)CC(c2ccccc2)CC1=O (centres unmarked),3.11
13,CCCOC(=O)Nc1ccccc1C(N)=O,4.61
14,O=c1[nH]nc(CNc2ccc(O)cc2)c2ccccc12,-6.61
15,Cc1ccc(Nc2nc(N)c3ccccc3n2)cc1Cl.Cl,9.26
16,COCc1cc(CN2CCCC(C(=O)Nc3ccc(-c4ccco4)cc3)C2)ccc1OC (centres unmarked),-7.12
17,C=CCNc1ncnc2c1[nH]c1ccc(Cl)cc12,-7.82
18,Cc1csc2ncnc(N3CCN(C(=O)Nc4ccc(OC(F)(F)F)cc4)CC3)c12,-68
19,COc1ccc(OC)c(C2=NOC(C(=O)Nc3cccnc3)C2)c1 (centres unmarked),-9.42
20,CSc1nncc(/C(C)=N\Nc2ccccc2)n1,9.18
21,O=c1cc(NS(=O)(=O)c2ccccc2)nc(SCc2ccccc2Cl)[nH]1,6.99
22,Cc1ccc(CNC(=O)c2ccc(N3CCC4(CC3)CC(c3ccccc3)=NO4)c(NC(=O)c3ccco3)c2)cc1,6.09
23,O=C(Nc1ccc2ccccc2c1)N1CCCN(CCOc2ccccc2)CC1,-66

row,Compound,"hERG current change (%, negative = inhibition) at 10uM [%]"
1,Cc1nn(C)c2c(=O)c(=O)c2n(C)[nH]1,18
2,Cc1cc(SCC(=O)NN=C2CCN(C(C)C)CC2)c(C)cc1Br,-69.4
3,CCN(CC)C(=O)CN(C#N)c1nc(C)cc(C)n1,19.4
4,CCOc1cccc(OCCOCCOc2ccccc2C(C)=O)c1,-7.23
5,Br.CCc1nnc2n1N=C(c1cccc([N+](=O)[O-])c1)CS2,-32.1
6,CC(NS(=O)(=O)c1ccc(CCC(=O)NCc2cccnc2)cc1)c1ccccc1 (centres unmarked),-1.35
7,CCOc1ccc(N(CC(=O)NCc2ccc(Cl)cc2)S(=O)(=O)c2ccccc2)cc1,20.4
8,Cc1ccc(C(=O)Nc2cccc(C(F)(F)F)c2)cc1NC(=O)c1nccn1C,1.96
9,COc1cccc(NC(=O)NNS(=O)(=O)c2ccc(OC)cc2OC)c1,-3
10,C[n+]1c(-c2ccccc2)cc(CCCCc2cc(-c3ccccc3)[n+](C)c(-c3ccccc3)c2)cc1-c1ccccc1.[O-][Cl+3]([O-])([O-])[O-],-30.6
11,CCOC(=O)C1CCCN(Cc2nc(N)nc(Nc3ccccc3)n2)C1 (centres unmarked),-71.2
12,N#Cc1ccccc1S(=O)(=O)N1CCN(CC(=O)Nc2ccccc2C(=O)NC2CC2)CC1,-66.5
13,COc1ccc(CCC(C)NCc2ccc(F)cc2)cc1 (centres unmarked),-44.8
14,CC1CC(C)CN(CCCNC(=O)c2nn(C)c3c2CS(=O)(=O)c2ccccc2-3)C1 (centres unmarked),-64.2
15,O=Cc1ccc(N2N=C(c3ccccc3)CC2c2ccccc2)cc1 (centres unmarked),24.3
16,O=c1[nH]c2c(c(=O)[nH]1)CCC2,17.7
17,COc1cccc(NC(=O)NC2CCN(Cc3nnnn3Cc3ccc4c(c3)OCO4)CC2)c1,-23.3
18,CCOC(=O)C1(CCOc2ccccc2)CCN(Cc2ccccc2O)CC1,-30.8
19,Fc1ccc(CNCCC(Cc2ccccc2)c2ccco2)cc1 (centres unmarked),-54.3
20,COC(=O)C(=Nc1ccccc1)/C(C(=O)C(=O)N(C)c1ccccc1)=C(\O)c1ccccc1,22.7
21,CCOC(=O)N1CCC(NC(=O)COc2cc(=O)n(C)c3ccccc23)CC1,6.6
22,CSc1ccc(CN2CCC(N3CC(C)OC(C)C3)CC2)cc1.O=C(O)C(=O)O (centres unmarked),-20.5
23,O=C(NCCCN1CCCC1=O)c1ccc(OCc2ccccc2)cc1,-12.9

row,Compound,"hERG current change (%, negative = inhibition) at 10uM [%]"
1,O=C(NCCc1ccccc1)c1ccc(CS(=O)(=O)c2ccc(Cl)cc2)o1,-2.15
2,Cc1c(C)n2c(SCC(=O)NCc3ccc4c(c3)OCO4)nnc2[nH]c1=O,7.88
3,NC1=NC(=Nc2ccccc2)c2ccccc21,8.33
4,CCOC(=O)c1sc(NS(=O)(=O)c2cc(C)ccc2C)nc1C,10.4
5,COc1cc(C2C(C#N)=C(N)Oc3cc(N(C)C)ccc32)cc2c1OCO2 (centres unmarked),-6.32
6,CC(C)CCNC(=O)C12CN(Cc3ccccc3)CC1C(c1ccc([N+](=O)[O-])cc1)=NO2 (centres unmarked),-53.1
7,COc1ccc2[nH]c3c(c2c1)CCN1C(=O)N([C@@H](C)C(=O)NCC2CCCO2)C(=O)[C@]31C (some centres unmarked),-6.78
8,COC(=O)c1ccc(N2CCN(c3ccccc3)CC2)c(NC(=O)C2CC2)c1,-35.6
9,CN(C)Cc1nnnn1-c1cccc(-n2nnnc2CN(C)C)c1,12.3
10,CCn1cc(C(=O)NCC2CCCO2)c(=O)c2cc(S(=O)(=O)N3CCCCC3)ccc21 (centres unmarked),-34
11,CCOC(=O)N1CCN(C(=O)c2cc(COc3cccc(C(C)=O)c3)on2)CC1,1.62
12,Cn1c(=O)n(C)c2cc(NC(=O)COc3ccc(Cl)cc3)ccc21,-59.4
13,CC(C)Cn1c(O)c2ccc(C(=O)N=NC(=O)c3cccnc3)cc2c1O,17
14,COc1ccc(CN2CCN(Cc3ccccc3)CC2)c(OC)c1,-69.9
15,CCN(CC)c1ccc(CNc2ccc(Br)cn2)cc1,13.1
16,O=C1c2ccc(Oc3ccc([N+](=O)[O-])cc3)cc2C(=O)N1CCCO,-60.8
17,O=C(O)/C=C\c1cccc(-n2cnnn2)c1,-1.3
18,N#Cc1ccc(NC(=O)CNc2cc(S(=O)(=O)N3CCOCC3)ccc2NCC2CCCO2)cc1 (centres unmarked),-70
19,CC(C)OP(=O)(OC(C)C)C(NC(=O)c1ccccc1Br)C(N)=O (centres unmarked),3.63
20,CCOc1ccccc1CN1CCCC(CNC(=O)Cc2ccc(OC)cc2)C1 (centres unmarked),-22.1
21,CCOC(=O)C(C)/C(C)=N/NC(N)=S (centres unmarked),14.4
22,COc1ccc(-c2csc(N3CCC(c4ccccc4)CC3)n2)cc1,23.2
23,CS(=O)(=O)NNC(=O)Cn1nnc(-c2ccc(OCc3ccccc3Cl)cc2)n1,18

row,Compound,"hERG current change (%, negative = inhibition) at 10uM [%]"
1,Cc1ccc(C(=O)COC(=O)c2nc3nccc(C)n3n2)c(C)c1,-7.14
2,CCN1CCN(C(=O)c2ccccc2N(C)S(=O)(=O)c2ccc(C)cc2)CC1,2.03
3,O=[N+]([O-])c1ccc(S(=O)(=O)NCCc2cn3ccccc3n2)cc1,-40.6
4,Fc1ccc(-c2csc3ncnc(N4CCN(c5ccccc5)CC4)c23)cc1,16.2
5,O=C(CSc1nc(=O)n2ccccc2n1)N1CCCc2ccccc21,-16.8
6,CCCCN(C(=O)c1ccc(-c2ccc(Cl)cc2)o1)c1c(N)n(CCC)c(=O)[nH]c1=O,0.856
7,COCCN=C1N[C@@H](c2ccccc2)C(C(=O)OC)=C(C)N1Cc1ccccc1,-16.8
8,CCOC(=O)N1CCN(C(=O)C2CCCN(S(=O)(=O)c3ccc(F)cc3)C2)CC1 (centres unmarked),-10.1
9,O=C(CSc1ncn[nH]1)Nc1cccc2ccccc12,3.88
10,O=C(O)CC1S/C(=N\N=C/c2ccccc2)N(c2ccc(O)cc2)C1=O (centres unmarked),13.4
11,COc1ccc(CCNC(=O)c2ccc(CN3CCC(Cc4ccccc4)CC3)cc2)cc1,-15.6
12,CCC1=NN2C(=N)/C(=C\c3cccn3-c3ccc(C)c(C)c3)C(=O)N=C2S1,-6.32
13,CC1CN(CCCSc2ccc(Cl)cc2)CC(C)O1.O=C(O)C(=O)O (centres unmarked),-47.9
14,CC1(c2ccccc2)NC(=O)N(CC(=O)Nc2cc(S(=O)(=O)N3CCOCC3)ccc2Cl)C1=O (centres unmarked),-7.82
15,Cc1cc(Br)ccc1NC(=S)N1CCOCC1,12.5
16,CSc1cccc(NC(=S)N(CCCN2CCCC2)Cc2cccs2)c1,-63.7
17,O=C1CCCC2=C1C(c1cccs1)n1nc(SCc3ccc(C(=O)O)cc3)nc1N2 (centres unmarked),2.81
18,COCCn1c(=N)c(C(=O)NCCc2ccc(OC)cc2)cc2c(=O)n3cccc(C)c3nc21,-84.8
19,O=C(NCc1ccccc1)C1CCCN1S(=O)(=O)c1ccc(Cl)cc1 (centres unmarked),-7.85
20,COc1cc(C(=O)NCc2nnc(SCC(=O)N3CCOCC3)o2)cc(OC)c1OC,17.2
21,COc1ccc(CNC(=O)C(C#N)c2nc3ccccc3nc2N2CCCC2)cc1 (centres unmarked),10.1
22,CC(=O)NC(=S)Nc1cc(C(=O)O)ccc1Cl,-64.9
23,COCc1c(C(=O)NCc2ccccc2CN2CCCC2)oc2ccccc12,-66.4
